Measurements: paper PMC7862700, “An all-to-all approach to the identification of sequence-specific readers for epigenetic DNA modifications on cytosine”

Legend:
Assay in all cases: DAPPL (digital affinity profiling via proximity ligation, sequencing); 10 mM Tris-HCl pH 7.5, 50 mM NaCl, 1 mM DTT, 4% glycerol, room temperature, 30 min; GST-TFs on glutathione beads, 16-mer random dsDNA library, 0.1% formaldehyde crosslink after washing; high values mean tight binding
FLI1 = target: T1, FLI1 (Homo sapiens, UniProt Q01543 1-452); conditions: protein: recombinant; tags: N-terminal GST; dsDNA, one strand shown
T1 sequence: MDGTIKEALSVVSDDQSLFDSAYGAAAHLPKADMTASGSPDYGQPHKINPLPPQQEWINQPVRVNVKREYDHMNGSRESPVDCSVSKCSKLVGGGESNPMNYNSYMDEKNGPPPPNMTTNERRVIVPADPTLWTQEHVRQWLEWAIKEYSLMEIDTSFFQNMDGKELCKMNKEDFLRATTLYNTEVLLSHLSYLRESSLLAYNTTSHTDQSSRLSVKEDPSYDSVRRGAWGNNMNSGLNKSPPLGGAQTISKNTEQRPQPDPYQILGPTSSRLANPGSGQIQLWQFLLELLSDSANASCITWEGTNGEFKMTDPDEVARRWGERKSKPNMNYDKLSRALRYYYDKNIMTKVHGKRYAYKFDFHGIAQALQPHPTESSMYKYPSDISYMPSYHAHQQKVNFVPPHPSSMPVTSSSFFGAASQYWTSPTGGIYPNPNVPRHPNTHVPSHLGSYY
Outline: (§1)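 Human transcription factors carrying a GST fusion were produced in yeast, bound to glutathione beads, tagged with DNA barcodes and pooled together with a tag-only sample. Each pool was held with 200 nmole of a random double-stranded 16-mer DNA library in Tris/NaCl/DTT/glycerol buffer for 30 min at room temperature, then washed, crosslinked in 0.1% formaldehyde, proximity-ligated with BsaI/T4 ligase (1 h, 37 °C), PCR-amplified and sequenced on an Illumina NextSeq500. Binding signal is the read frequency of each hexamer for a given factor divided by its frequency in the tag-only sample.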

ELK1 = target: T2, ELK1 (Homo sapiens, UniProt P19419 1-428); conditions: protein: recombinant; tags: N-terminal GST; dsDNA, one strand shown
T2 sequence: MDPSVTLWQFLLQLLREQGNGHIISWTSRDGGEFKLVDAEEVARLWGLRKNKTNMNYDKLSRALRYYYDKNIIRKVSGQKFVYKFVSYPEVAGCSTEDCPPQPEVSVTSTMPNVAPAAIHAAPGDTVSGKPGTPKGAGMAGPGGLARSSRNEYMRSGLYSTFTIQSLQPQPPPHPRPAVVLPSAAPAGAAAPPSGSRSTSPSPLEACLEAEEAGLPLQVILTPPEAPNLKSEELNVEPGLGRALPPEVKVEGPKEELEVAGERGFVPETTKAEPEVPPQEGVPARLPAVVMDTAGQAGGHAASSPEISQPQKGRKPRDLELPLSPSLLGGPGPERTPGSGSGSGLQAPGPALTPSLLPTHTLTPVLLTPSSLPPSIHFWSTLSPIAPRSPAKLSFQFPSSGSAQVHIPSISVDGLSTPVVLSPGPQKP
Outline: as §1

GABPA = target: T3, GABPA (Homo sapiens, UniProt Q06546 1-454); conditions: protein: recombinant; tags: N-terminal GST; dsDNA, one strand shown
T3 sequence: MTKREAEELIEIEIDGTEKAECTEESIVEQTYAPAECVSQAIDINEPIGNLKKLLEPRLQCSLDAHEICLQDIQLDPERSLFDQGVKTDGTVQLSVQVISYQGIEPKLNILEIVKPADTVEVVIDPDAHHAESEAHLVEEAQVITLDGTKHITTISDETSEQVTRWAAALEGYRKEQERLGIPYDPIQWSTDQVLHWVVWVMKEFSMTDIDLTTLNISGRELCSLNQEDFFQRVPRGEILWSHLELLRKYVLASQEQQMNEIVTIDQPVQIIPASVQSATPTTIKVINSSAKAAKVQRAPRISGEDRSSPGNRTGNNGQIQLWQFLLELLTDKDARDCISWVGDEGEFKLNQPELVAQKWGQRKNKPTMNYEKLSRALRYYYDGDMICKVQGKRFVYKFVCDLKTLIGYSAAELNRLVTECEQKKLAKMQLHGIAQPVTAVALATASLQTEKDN
Outline: as §1

ERG = target: T4, ERG (Homo sapiens, UniProt P11308 1-479); conditions: protein: recombinant; tags: N-terminal GST; dsDNA, one strand shown
T4 sequence: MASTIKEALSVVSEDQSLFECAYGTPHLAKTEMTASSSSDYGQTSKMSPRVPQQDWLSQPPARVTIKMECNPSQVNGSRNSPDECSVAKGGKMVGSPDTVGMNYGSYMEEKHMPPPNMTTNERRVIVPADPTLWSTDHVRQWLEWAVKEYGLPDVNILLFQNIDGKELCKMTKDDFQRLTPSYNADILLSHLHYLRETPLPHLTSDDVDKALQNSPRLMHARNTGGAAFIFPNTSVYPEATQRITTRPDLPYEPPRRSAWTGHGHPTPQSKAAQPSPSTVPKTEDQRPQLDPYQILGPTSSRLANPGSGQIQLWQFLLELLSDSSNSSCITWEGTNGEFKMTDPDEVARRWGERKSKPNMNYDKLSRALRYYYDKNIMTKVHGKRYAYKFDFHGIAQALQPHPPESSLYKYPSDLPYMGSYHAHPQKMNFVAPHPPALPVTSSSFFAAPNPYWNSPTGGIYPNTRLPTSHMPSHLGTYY
Outline: as §1

ELF1 = ELF1 (Homo sapiens, UniProt P32519 1-619); conditions: protein: recombinant; tags: N-terminal GST; dsDNA, one strand shown
ELF1, sequence (P32519 whole entry): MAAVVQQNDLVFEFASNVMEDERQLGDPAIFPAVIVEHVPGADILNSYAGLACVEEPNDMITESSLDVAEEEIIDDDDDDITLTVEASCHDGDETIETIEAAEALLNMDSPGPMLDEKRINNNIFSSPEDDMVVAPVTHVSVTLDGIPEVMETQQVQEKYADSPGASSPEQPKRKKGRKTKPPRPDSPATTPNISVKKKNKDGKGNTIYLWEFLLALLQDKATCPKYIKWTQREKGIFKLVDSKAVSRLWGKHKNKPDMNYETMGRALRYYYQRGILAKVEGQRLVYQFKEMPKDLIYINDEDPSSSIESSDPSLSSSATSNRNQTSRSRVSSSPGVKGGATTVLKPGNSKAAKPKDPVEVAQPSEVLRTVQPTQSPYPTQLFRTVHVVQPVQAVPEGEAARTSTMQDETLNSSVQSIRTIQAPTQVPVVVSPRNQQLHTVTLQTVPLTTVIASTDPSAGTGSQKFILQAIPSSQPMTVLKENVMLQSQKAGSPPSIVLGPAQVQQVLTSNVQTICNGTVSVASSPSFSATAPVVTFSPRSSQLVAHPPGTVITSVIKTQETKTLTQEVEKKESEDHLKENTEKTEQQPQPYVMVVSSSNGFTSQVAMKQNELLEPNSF
Outline: as §1

EHF = target: T5, EHF (Homo sapiens, UniProt Q9NZC4 1-300); conditions: protein: recombinant; tags: N-terminal GST; dsDNA, one strand shown
T5 sequence: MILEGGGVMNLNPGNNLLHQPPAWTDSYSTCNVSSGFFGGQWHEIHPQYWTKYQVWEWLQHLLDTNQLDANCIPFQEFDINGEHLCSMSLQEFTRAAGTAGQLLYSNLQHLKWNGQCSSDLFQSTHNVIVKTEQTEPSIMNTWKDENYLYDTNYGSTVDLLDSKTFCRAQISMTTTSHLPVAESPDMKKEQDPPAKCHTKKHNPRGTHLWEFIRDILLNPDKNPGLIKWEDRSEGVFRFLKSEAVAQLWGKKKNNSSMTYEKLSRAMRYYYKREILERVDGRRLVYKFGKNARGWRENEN
Outline: as §1

SPI1 = SPI1 (Homo sapiens, UniProt P17947 1-270); conditions: protein: recombinant; tags: N-terminal GST; dsDNA, one strand shown
Outline: as §1

SPIB = SPIB (Homo sapiens, UniProt Q01892 1-262); conditions: protein: recombinant; tags: N-terminal GST; dsDNA, one strand shown
SPIB, sequence (Q01892 whole entry): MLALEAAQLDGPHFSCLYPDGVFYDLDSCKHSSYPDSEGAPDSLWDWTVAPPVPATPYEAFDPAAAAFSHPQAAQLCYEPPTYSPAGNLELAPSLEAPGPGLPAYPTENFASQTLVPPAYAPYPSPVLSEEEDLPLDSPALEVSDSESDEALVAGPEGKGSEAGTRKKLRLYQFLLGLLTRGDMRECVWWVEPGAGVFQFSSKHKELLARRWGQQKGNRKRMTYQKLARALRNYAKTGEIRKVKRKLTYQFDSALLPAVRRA
Outline: as §1

ELK3 = target: T6, ELK3 (Homo sapiens, UniProt P41970 1-407); conditions: protein: recombinant; tags: N-terminal GST; dsDNA, one strand shown
T6 sequence: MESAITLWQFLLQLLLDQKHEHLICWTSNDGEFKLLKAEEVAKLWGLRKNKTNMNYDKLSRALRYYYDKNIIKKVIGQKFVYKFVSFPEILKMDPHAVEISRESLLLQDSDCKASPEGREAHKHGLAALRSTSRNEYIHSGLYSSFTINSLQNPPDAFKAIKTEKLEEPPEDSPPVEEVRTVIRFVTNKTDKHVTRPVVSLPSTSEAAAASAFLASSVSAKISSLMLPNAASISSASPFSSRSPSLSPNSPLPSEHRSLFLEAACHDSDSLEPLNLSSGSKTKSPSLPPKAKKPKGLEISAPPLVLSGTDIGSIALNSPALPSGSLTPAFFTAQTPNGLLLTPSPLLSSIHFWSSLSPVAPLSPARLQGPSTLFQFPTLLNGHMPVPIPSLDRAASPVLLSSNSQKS
Outline: as §1

FEV = target: T7, FEV (Homo sapiens, UniProt Q99581 1-238); conditions: protein: recombinant; tags: N-terminal GST; dsDNA, one strand shown
T7 sequence: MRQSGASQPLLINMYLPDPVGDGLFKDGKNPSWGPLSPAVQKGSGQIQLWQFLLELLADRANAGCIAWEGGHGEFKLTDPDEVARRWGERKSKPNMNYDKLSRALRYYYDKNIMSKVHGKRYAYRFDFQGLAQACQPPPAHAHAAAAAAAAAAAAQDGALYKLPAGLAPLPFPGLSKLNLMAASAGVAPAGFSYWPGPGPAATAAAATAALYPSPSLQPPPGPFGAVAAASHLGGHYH
Outline: as §1

ETV5 = ETV5 (Homo sapiens, UniProt P41161 1-510); conditions: protein: recombinant; tags: N-terminal GST; dsDNA, one strand shown
ETV5, sequence (P41161 whole entry): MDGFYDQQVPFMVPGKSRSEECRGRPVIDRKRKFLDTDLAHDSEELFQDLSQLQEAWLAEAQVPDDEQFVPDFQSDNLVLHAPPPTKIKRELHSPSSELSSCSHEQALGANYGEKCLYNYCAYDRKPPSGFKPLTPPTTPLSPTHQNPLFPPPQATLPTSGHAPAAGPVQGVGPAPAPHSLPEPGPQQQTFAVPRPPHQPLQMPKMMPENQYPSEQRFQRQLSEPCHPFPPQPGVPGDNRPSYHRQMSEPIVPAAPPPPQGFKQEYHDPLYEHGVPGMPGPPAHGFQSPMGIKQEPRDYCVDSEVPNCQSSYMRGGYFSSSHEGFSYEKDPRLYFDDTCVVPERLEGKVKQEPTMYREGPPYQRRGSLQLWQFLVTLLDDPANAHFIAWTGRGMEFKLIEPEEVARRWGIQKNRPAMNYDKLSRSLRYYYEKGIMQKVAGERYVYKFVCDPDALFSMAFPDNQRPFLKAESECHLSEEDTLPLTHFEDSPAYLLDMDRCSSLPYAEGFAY
Outline: as §1

HSF1 = HSF1 (Homo sapiens, UniProt Q00613 1-529); conditions: protein: recombinant; tags: N-terminal GST; chain copies: 3; dsDNA, one strand shown
HSF1, sequence (Q00613 whole entry): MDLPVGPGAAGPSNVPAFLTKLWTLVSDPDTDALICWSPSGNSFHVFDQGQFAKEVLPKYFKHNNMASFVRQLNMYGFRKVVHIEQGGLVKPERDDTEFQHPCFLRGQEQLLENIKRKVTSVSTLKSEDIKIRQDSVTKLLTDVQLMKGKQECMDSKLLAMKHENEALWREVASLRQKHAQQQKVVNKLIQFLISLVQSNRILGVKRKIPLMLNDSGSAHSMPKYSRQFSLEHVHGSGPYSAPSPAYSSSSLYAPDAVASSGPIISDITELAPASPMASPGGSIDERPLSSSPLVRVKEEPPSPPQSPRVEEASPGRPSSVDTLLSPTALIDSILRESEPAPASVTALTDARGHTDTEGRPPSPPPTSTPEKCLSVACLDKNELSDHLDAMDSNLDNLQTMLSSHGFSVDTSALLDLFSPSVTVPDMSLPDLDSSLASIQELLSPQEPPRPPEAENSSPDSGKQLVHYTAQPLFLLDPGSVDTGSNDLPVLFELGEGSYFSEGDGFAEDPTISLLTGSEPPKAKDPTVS
Outline: as §1

SPIC = target: T8, SPIC (Homo sapiens, UniProt Q8N5J4 1-248); conditions: protein: recombinant; tags: N-terminal GST; dsDNA, one strand shown
T8 sequence: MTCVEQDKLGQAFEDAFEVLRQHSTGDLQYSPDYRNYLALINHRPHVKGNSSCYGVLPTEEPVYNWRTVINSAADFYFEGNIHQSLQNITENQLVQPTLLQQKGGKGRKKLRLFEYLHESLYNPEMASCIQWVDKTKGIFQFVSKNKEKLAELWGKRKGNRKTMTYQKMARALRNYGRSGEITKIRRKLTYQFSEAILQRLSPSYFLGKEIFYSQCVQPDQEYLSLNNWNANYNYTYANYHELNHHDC
Outline: as §1

ELF4 = ELF4 (Homo sapiens, UniProt Q99607 1-663); conditions: protein: recombinant; tags: N-terminal GST; dsDNA, one strand shown
ELF4, sequence (Q99607 whole entry): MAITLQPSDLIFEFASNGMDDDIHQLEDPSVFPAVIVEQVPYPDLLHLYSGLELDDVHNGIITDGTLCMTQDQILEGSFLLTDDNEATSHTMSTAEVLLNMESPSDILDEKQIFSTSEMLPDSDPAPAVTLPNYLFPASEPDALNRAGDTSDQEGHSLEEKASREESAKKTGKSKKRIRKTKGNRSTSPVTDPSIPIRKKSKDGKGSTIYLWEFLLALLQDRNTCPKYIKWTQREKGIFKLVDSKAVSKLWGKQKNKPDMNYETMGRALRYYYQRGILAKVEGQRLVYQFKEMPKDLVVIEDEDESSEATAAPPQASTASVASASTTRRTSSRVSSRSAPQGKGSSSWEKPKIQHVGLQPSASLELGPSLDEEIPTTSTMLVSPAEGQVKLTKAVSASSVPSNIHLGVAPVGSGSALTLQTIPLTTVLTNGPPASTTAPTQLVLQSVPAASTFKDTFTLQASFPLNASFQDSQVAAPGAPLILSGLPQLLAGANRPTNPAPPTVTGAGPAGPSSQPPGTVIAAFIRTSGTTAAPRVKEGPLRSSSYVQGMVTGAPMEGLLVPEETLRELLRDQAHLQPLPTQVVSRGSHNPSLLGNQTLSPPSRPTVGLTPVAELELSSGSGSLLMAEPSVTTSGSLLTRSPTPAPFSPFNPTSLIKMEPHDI
Outline: as §1

ELK4 = target: T9, ELK4 (Homo sapiens, UniProt P28324-2 1-405); conditions: protein: recombinant; tags: N-terminal GST; dsDNA, one strand shown
T9 sequence: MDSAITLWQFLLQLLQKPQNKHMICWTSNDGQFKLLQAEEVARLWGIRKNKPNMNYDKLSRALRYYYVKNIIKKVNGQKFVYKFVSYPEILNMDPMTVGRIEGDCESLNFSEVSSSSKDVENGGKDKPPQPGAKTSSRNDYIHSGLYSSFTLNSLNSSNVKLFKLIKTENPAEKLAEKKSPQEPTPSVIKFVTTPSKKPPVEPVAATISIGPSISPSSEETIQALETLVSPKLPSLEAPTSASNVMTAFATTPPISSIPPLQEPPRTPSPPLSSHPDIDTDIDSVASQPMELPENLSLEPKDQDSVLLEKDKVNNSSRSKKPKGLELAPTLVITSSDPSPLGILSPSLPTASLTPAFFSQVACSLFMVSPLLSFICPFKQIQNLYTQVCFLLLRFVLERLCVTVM
Outline: as §1

ETV2 = target: T10, ETV2 (Homo sapiens, UniProt O00321 1-342); conditions: protein: recombinant; tags: N-terminal GST; dsDNA, one strand shown
T10 sequence: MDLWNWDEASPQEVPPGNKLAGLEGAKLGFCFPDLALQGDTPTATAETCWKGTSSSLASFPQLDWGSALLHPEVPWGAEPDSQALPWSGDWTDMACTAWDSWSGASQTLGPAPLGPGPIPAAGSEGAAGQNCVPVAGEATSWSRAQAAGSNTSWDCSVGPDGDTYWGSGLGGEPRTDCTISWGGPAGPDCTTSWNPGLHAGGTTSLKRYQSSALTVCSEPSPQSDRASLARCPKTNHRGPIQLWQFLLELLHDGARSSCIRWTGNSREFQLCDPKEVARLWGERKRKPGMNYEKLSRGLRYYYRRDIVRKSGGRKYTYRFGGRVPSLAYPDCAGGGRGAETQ
Outline: as §1

ELF3 = target: T11, ELF3 (Homo sapiens, UniProt P78545 1-371); conditions: protein: recombinant; tags: N-terminal GST; dsDNA, one strand shown
T11 sequence: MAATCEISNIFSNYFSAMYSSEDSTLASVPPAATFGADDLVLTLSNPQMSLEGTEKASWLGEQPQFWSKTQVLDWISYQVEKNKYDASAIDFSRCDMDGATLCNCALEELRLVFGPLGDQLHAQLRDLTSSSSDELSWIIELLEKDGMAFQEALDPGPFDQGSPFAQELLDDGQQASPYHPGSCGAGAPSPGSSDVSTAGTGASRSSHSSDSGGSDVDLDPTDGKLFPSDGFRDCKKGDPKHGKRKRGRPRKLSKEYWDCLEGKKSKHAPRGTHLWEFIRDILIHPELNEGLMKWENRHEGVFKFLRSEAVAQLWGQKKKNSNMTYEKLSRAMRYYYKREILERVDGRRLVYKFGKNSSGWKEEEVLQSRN
Outline: as §1

CRX = CRX (Homo sapiens, UniProt O43186 1-299); conditions: protein: recombinant; tags: N-terminal GST; dsDNA, one strand shown
CRX, sequence (O43186 whole entry): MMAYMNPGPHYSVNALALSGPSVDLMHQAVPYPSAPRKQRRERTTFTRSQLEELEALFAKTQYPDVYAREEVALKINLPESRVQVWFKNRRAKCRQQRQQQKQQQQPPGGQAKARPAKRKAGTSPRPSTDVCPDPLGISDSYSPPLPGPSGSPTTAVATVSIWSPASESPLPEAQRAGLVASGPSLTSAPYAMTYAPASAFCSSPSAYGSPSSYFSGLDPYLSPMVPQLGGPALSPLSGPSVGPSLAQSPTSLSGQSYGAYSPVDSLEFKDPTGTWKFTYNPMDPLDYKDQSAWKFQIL
Outline: as §1

ETV1 = ETV1 (Homo sapiens, UniProt P50549 1-477); conditions: protein: recombinant; tags: N-terminal GST; dsDNA, one strand shown
ETV1, sequence (P50549 whole entry): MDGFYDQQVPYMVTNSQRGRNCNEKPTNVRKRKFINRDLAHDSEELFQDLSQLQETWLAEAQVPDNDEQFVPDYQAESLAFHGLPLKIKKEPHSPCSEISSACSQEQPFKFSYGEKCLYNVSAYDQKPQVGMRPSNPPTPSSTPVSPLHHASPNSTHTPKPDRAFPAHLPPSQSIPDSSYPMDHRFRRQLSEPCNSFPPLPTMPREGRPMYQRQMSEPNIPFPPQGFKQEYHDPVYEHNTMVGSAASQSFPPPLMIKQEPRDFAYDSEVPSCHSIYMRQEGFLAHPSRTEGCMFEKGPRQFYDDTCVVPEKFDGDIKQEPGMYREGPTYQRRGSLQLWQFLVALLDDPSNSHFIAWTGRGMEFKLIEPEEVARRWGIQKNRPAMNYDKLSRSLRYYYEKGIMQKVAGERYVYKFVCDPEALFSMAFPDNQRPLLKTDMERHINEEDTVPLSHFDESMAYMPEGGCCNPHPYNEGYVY
Outline: as §1

TTCTTT was tested, and the binding signal (FLI1) was 1.18 fold enrichment (6-mer frequency, TF over GST control), the binding signal (ELK1) was 1.13 fold enrichment (6-mer frequency, TF over GST control) and the binding signal (GABPA) was 1.21 fold enrichment (6-mer frequency, TF over GST control). The binding signal (ERG) was 1.27 fold enrichment (6-mer frequency, TF over GST control), the binding signal (ELF1) was 1.35 fold enrichment (6-mer frequency, TF over GST control) and the binding signal (EHF) was 1.11 fold enrichment (6-mer frequency, TF over GST control). The binding signal (SPI1) was 1.23 fold enrichment (6-mer frequency, TF over GST control), the binding signal (SPIB) was 1.21 fold enrichment (6-mer frequency, TF over GST control) and the binding signal (ELK3) was 1.17 fold enrichment (6-mer frequency, TF over GST control). The binding signal (FEV) was 1.19 fold enrichment (6-mer frequency, TF over GST control), the binding signal (ETV5) was 1.14 fold enrichment (6-mer frequency, TF over GST control) and the binding signal (HSF1) was 1.7 fold enrichment (6-mer frequency, TF over GST control). For the same sequence, the binding signal (SPIC) was 1.2 fold enrichment (6-mer frequency, TF over GST control), the binding signal (ELF4) was 1.28 fold enrichment (6-mer frequency, TF over GST control) and the binding signal (ELK4) was 1.25 fold enrichment (6-mer frequency, TF over GST control). The binding signal (ETV2) was 1.27 fold enrichment (6-mer frequency, TF over GST control), the binding signal (ELF3) was 1.28 fold enrichment (6-mer frequency, TF over GST control) and the binding signal (CRX) was 1.44 fold enrichment (6-mer frequency, TF over GST control). For the same sequence, the binding signal (ETV1) was 1.29 fold enrichment (6-mer frequency, TF over GST control).
